# PubChem BioAssay AID1259422 (The Scripps Research Institute Molecular Screening Center, 2018)
# Out of some 640,000 compounds screened, about 9,300 (1.5%) were called active. The entries come from a sample that favours actives as a whole. A number with no mark means an inactive call. Rule as the data show it: active = inhibition above about 32%; inactive = the rest.
# Test: TEAD-YAP interaction inhibition, primary screen, TEAD-YAP interaction inhibitor project, luminescence, HEK-TIYL cells (AID 1259422);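 also: 0% = median of test compound wells and 100% = reference inhibitor wells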
# Conditions: TEAD-Gal4/YAP UAS-luciferase luminescence, at 9.12 µM, hits give high values
row,SMILES,inhibition
1,COc1ccc(C(=O)Nc2ccc3nc(N4CCCCC4)cc(C)c3c2)cc1OC,-0.5%
2,COc1ccc(CNc2nc(Nc3ccc(OC)cc3)nc3cc(OC)c(OC)cc23)cc1,1.6%
3,CCN1/C(=c2/s/c(=C3/C(=O)N(c4ccccc4)NC3=Nc3ccccc3)n(CC)c2=O)Sc2ccc(OC)cc21,5.23%
4,COc1ccc(NS(=O)(=O)c2cc(NC(=O)CCCNC(N)=O)ccc2OC)cc1,5.83%
5,CN(C(=O)c1cccs1)C(Cc1ccccc1)C1CCN(C(=O)C2CCOC2)CC1 (stereo unspecified),-13%
6,O=c1cc(-c2ccccc2)sc2ccc(Cl)cc12,-23.1%
7,N#CC1=C(SCC(=O)Nc2nccs2)NC(=O)CC1c1cccs1 (stereo unspecified),5.49%
8,COc1cc(/C=C2/SC(=S)N(CC(=O)O)C2=O)cc2c1OCO2,2.97%
9,O=C(CCc1ccccc1)NCCn1ncc2c(N3CCN(c4ncccn4)CC3)ncnc21,-1.06%
10,CCn1c(=O)[nH]c(=O)c2c(C(F)(F)F)cc(C(F)(F)F)nc21,-11.4%
11,Cc1cc(C)n(CCc2nc(-c3ccc(Cl)cc3)cs2)n1,-9.3%
12,Oc1ccc(CCNc2nc(NCCN3CCOCC3)nc3c2ncn3-c2ccsc2)cc1,34.3% (active)
13,CC(=O)N1CCC(N(C(=O)CSCCNC(=O)c2ccccc2Cl)C2CC2)CC1,2.5%
14,CCCC(=O)Nc1ccccc1C(=O)O,-0.09%
15,O=C(Nc1nc(-c2ccc3ccccc3c2)cs1)c1cc(-c2ccc(Br)cc2)nc2ccccc12,-0.33%
16,O=C(O)CCC(=O)N1CCC(c2nc3ccc(Cl)cc3[nH]2)CC1,1.09%
17,C#Cc1cccc(NC(=O)c2ccc(-c3ccccc3)cc2)c1,-53.1%
18,COc1ccc(N2CCN(C(=O)COc3ccccc3OC)CC2)cc1,1.61%
19,Cc1nc2ccc(C(=O)OCC(=O)c3ccc([N+](=O)[O-])cc3)cc2nc1C,3.04%
20,C/C(=N\NC(=O)c1nnn(-c2nonc2N)c1C)c1ccc(Cl)c(Cl)c1,-6.68%
21,O=C(N/N=C/c1c(O)ccc2ccccc12)c1cc([N+](=O)[O-])cc([N+](=O)[O-])c1,3.24%
22,CCOC(=O)Cn1c(=O)oc2cc(S(=O)(=O)N3CCN(CC)CC3)ccc21,-3.33%
23,O=S(=O)(NCc1ccccc1)c1cccc(S(=O)(=O)NCc2ccccc2)c1,4.17%

row,SMILES,inhibition
1,COC(=O)c1cc(NC(=O)Nc2cc(Cl)ccc2OC)cc(C(=O)OC)c1,0.04%
2,OCc1cccc(-c2cnn3c(NCc4cccs4)ccnc23)c1,102% (active)
3,COc1ccc(C2C=C(c3ccc(OC(F)F)cc3)Nc3ncnn32)cc1 (stereo unspecified),-77.6%
4,CC(=O)Nc1ccc(Nc2nc(Cl)nc3c2ncn3-c2ccsc2)cc1,33.8% (active)
5,COC(=O)c1c(OCCN2CCCC2=O)cc(=O)n2c1CCN(CC(C)C)CC2,-5.77%
6,COc1cc(NC(=O)c2sc3nc(C)nc(N4CCN(C)CC4)c3c2C)cc(OC)c1,4.26%
7,CCCCCCOC1OC(COC(C)=O)C(OC(C)=O)C(OC(C)=O)C1NC(C)=O (stereo unspecified),10.2%
8,OCCNc1ncnc2nc(-c3ccccc3)[nH]c12,6.88%
9,COC(=O)COc1ccc(NC(=O)COc2ccccc2)cc1,0.58%
10,CC[N+]1=C(C)C(C)(C)c2cc(-c3ccccc3)ccc21,25.8%
11,CC(C)[C@@H](CO)Nc1ccc2ncc(-c3ccccc3F)n2n1,57.3% (active)
12,COc1ccc(Nc2c(C#N)cnc3ccccc23)cc1Cl,49.7% (active)
13,O=C(Nc1nc2ccccc2s1)c1sc2ccccc2c1Cl,38.5% (active)
14,Oc1c(CN2CCN(c3cccc(Cl)c3)CC2)cc(Br)c2cccnc12,5.69%
15,CC(=O)C1=C(c2ccc(C(C)(C)C)cc2)N(C(C)=O)n2cnnc2S1,84% (active)
16,COc1ccccc1-c1cnnc(N/N=C/c2cccc(OC)c2OCC(=O)O)n1,15%
17,COC(=O)c1ccc(/C=C2/SC(N)=NC2=O)cc1,16%
18,Cc1ccc(N2CC(O)=C(c3nc4ccccc4n3C)C2=N)cc1C,-5.77%
19,COc1ccc(OCC(=O)c2ccc(F)cc2)c(C#N)c1,-65.6%
20,c1coc(CNc2ncnc3ccccc23)c1,36.3% (active)
21,CCS(=O)(=O)c1cc([N+](=O)[O-])c(Sc2ccccc2N)s1,75.8% (active)
22,COc1ccc(Cc2nnc(N/N=C/c3ccccc3O)[nH]c2=O)cc1OC,85.4% (active)
23,CCC(=O)N1c2ccccc2C2=C(SC(C(=O)OC)=C(C(=O)OC)C23SC(C(=O)OC)=C(C(=O)OC)S3)C1(C)C,3.65%
